According to PubChem BioAssay AID651640 (Broad Institute, 2012):
The whole screen tested about 350,000 compounds, of which about 6,000 (1.7%) were called active. Inconclusive results (about 5%) are left out. The full list was thinned out, with actives kept by preference. Unmarked numbers belong to inactive results. Rule as the data show it: active = CPE inhibition above about 20% (passing the limit was not always enough); inconclusive = no clear call, values can overlap the other calls; tested in BHK-21 cells.

Experiment: protection of cells from dengue 2 killing – plate reader, single concentration, primary screen (AID 651640);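 also: 0% = median of neutral control wells and 100% = median of positive control wells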
Conditions: DENV2-infected cells, cytopathic effect rescue, at 9.99 µM, hits give high values
In the case of O=C(NCc1ccccc1)[C@H]1CCCN1C(=O)[C@H]1CCCN1C(=O)c1cc(F)cc(F)c1, the CPE inhibition is reported as -4.56%.
Compound O=C(Nc1ccccc1F)N[C@@H]1C=C[C@H](CC(=O)N2CCCCC2)O[C@@H]1CO has a CPE inhibition of -0.192%.
COc1ccc(CN(C)C[C@H]2OCCCC[C@H](C)Oc3ccc(NC(=O)Nc4ccc5c(c4)OCO5)cc3C(=O)N([C@H](C)CO)C[C@@H]2C)cc1 gave a CPE inhibition of -3.02%.
O=S(=O)(N[C@@H]1CC[C@@H](CCn2cc(-c3ccccn3)nn2)O[C@@H]1CO)c1cccc(Cl)c1 showed a CPE inhibition of 14.3%.
For CNC[C@H]1Oc2cc(C#CC(C)(C)O)ccc2S(=O)(=O)N([C@@H](C)CO)C[C@@H]1C, the CPE inhibition was 29.3% (active).
COc1ccc(NC(=O)N(C)C[C@H]2OCCCC[C@@H](C)Oc3ccc(NS(=O)(=O)c4ccc(F)cc4)cc3C(=O)N([C@H](C)CO)C[C@H]2C)cc1 showed a CPE inhibition of 10.2%.
Work on COc1ccc(Cn2cc(CN3CCS(=O)(=O)N(Cc4ccc(-c5cccc(Cl)c5)cc4)C(C)C3=O)nn2)cc1 (centres undefined) yielded a CPE inhibition of 3.05%.
For CN(C)C(=O)[C@@H]1[C@@H](CO)[C@@H]2Cn3c(cccc3=O)[C@H]1N2C(=O)c1ccc(F)cc1, the CPE inhibition was 2.89%.
Work on COc1ccc(C2=NN(C(=O)CCC(=O)O)C(c3cccs3)C2)cc1OC (centres undefined) yielded a CPE inhibition of -2.94%.
With C[C@@H]1CN([C@H](C)CO)C(=O)Cc2cc(NC(=O)CCN3CCOCC3)ccc2O[C@H]1CN(C)CC1CC1 the CPE inhibition was -0.438%.
Compound C[C@H]([C@@H](O)[C@@H](O)[C@@H](C)C(C)(C)C)[C@H]1CC[C@H]2C3CC[C@H]4C[C@H](OS(=O)(=O)O)[C@@H](OS(=O)(=O)O)C[C@]4(C)[C@H]3CC[C@]12C (some centres undefined) has a CPE inhibition of -2.49%.
C[C@@H]1CN([C@H](C)CO)C(=O)c2cccc(NC(=O)CCCCCC(=O)Nc3ccccc3N)c2O[C@H]1CN(C)Cc1ccc(Oc2ccccc2)cc1 showed a CPE inhibition of -13.3%.
With COCC(=O)N1[C@H](CO)[C@H](c2ccccc2-c2ccc(C)cc2)[C@@H]1C#N the CPE inhibition was -2.92%.
With COc1ccc(NC(=O)N(C)C[C@H]2Oc3c(NC(=O)Nc4cccc5ccccc45)cccc3C(=O)N([C@H](C)CO)C[C@@H]2C)cc1 the CPE inhibition was 15.2%.
C[C@@H]1CN([C@@H](C)CO)C(=O)c2cc(NC(=O)Nc3ccc4c(c3)OCO4)ccc2O[C@@H]1CN(C)C(=O)Nc1ccc2c(c1)OCO2 gave a CPE inhibition of -0.429%.
In the case of C[C@@H]1CN([C@@H](C)CO)C(=O)c2cc(-c3ccccc3F)cnc2O[C@H]1CN(C)C(=O)C1CC1, the CPE inhibition is reported as -2.29%.
COc1ccc(S(=O)(=O)Nc2cccc3c2O[C@H](CN(C)C(=O)NC(C)C)[C@H](C)CN([C@H](C)CO)C3=O)cc1 gave a CPE inhibition of -8.19%.
Compound CC(C)NC(=O)N(C)C[C@H]1Oc2ncc(-c3ccccc3F)cc2C(=O)N([C@@H](C)CO)C[C@@H]1C has a CPE inhibition of -8.68%.
For O=C(Nc1ccccc1)N1C[C@H]2[C@@H](c3ccccc31)[C@@H](CO)N2Cc1cocn1, the CPE inhibition was -3.04%.
Compound CCCN1C[C@@H](C)[C@@H](OC)CN(C)C(=O)c2ccc(NS(C)(=O)=O)cc2OC[C@@H]1C has a CPE inhibition of -1.47%.
Compound CC(C)NC(=O)N(C)C[C@@H]1Oc2ncc(C3=CCCCC3)cc2C(=O)N([C@H](C)CO)C[C@@H]1C has a CPE inhibition of 4.71%.
With CC(C)NC(=O)N(C)C[C@H]1Oc2ccc(NS(C)(=O)=O)cc2CC(=O)N([C@@H](C)CO)C[C@H]1C the CPE inhibition was -8.84%.
In the case of COc1ccccc1NC(=O)N1C[C@H]2[C@@H](c3ccccc31)[C@@H](CO)N2C(=O)C1CCCC1, the CPE inhibition is reported as -7.24%.
C[C@@H]1CCCCO[C@@H](CN(C)C(=O)NC2CCCCC2)[C@@H](C)CN([C@H](C)CO)C(=O)c2cc(NC(=O)CCC(F)(F)F)ccc2O1 showed a CPE inhibition of -1.91%.
Work on COCC#Cc1cnc2c(c1)C(=O)N([C@@H](C)CO)C[C@@H](C)[C@@H](CN(C)C(=O)Nc1ccc(OC)cc1)O2 yielded a CPE inhibition of -9.58%.
With C[C@@H]1CN([C@@H](C)CO)C(=O)c2cc(NC(=O)Cc3ccccc3)ccc2O[C@H]1CN(C)CC1CC1 the CPE inhibition was 31.5% (active).
Work on CO[C@H]1CN(C)C(=O)c2ccc(NC(C)=O)cc2OC[C@@H](C)N(C(=O)c2ccccn2)C[C@@H]1C yielded a CPE inhibition of -11.8%.
COCC(=O)N1CC2(C1)[C@@H](c1ccc(-c3cccc(F)c3)cc1)[C@@H](CO)N2C(=O)COC gave a CPE inhibition of -4.52%.
In the case of COc1ccc2c3c([nH]c2c1)[C@@H](CO)N(C(=O)c1cccc(F)c1)CC31CN(C(C)=O)C1, the CPE inhibition is reported as -11.3%.
In the case of CNC[C@H]1Oc2cc(C#CC3CCCC3)ccc2S(=O)(=O)N([C@H](C)CO)C[C@@H]1C, the CPE inhibition is reported as 49.1% (active).
CCCN1C[C@H](C)[C@H](OC)CN(C)C(=O)c2cc(NC(=O)C3CCOCC3)ccc2OC[C@@H]1C gave a CPE inhibition of -12%.
For O=C(CCNC(=O)c1ccc(Br)cc1)NCC(c1ccco1)N1CCCCC1 (centres undefined), the CPE inhibition was 81.5% (active).
For CC(C)NC(=O)N1[C@@H]2c3ccc(-c4ccc(F)cc4)c(=O)n3C[C@@H]2[C@@H](CO)[C@@H]1C(=O)N1CCOCC1, the CPE inhibition was 69.3% (active).
In the case of CO[C@H]1CN(C)C(=O)c2ccc(NC(=O)C3CC3)cc2OC[C@@H](C)N(C(=O)CN2CCOCC2)C[C@H]1C, the CPE inhibition is reported as 41.3% (active).
For C[C@H](CO)N1C[C@H](C)[C@H](CN(C)Cc2ccncc2)Oc2ccc(N(C)C)cc2C1=O, the CPE inhibition was 24.8% (active).
N#C[C@@H]1[C@H](c2ccccc2-c2ccc(F)cc2)[C@@H](CO)N1c1ncc(-c2ccccc2)s1 showed a CPE inhibition of 0.494%.
With Cc1ccccc1NC(=O)Cc1nc(COC(=O)C(C)(C)Oc2ccc(Cl)cc2)cs1 the CPE inhibition was 45.3% (active).
CC(C)CC#Cc1ccc2c(c1)O[C@H](CN(C)C(=O)Cc1cccnc1)[C@H](C)CN([C@@H](C)CO)S2(=O)=O gave a CPE inhibition of -0.534%.
C[C@H]1CCCCO[C@@H](CN(C)Cc2ccc3c(c2)OCO3)[C@@H](C)CN([C@@H](C)CO)C(=O)c2cc(NC(=O)c3ccccc3)ccc2O1 showed a CPE inhibition of -5.55%.
Work on COc1ccc(CN(C)C[C@H]2OCCCC[C@H](C)Oc3ccc(NC(=O)c4ccccc4)cc3C(=O)N([C@@H](C)CO)C[C@@H]2C)cc1 yielded a CPE inhibition of 10.3%.
Compound C[C@@H]1CN([C@@H](C)CO)C(=O)c2cccc(NC(=O)Nc3ccc4c(c3)OCO4)c2O[C@@H]1CN(C)C(=O)Nc1ccc(F)cc1 has a CPE inhibition of 16.1%.
With C[C@H](O)C#Cc1ccc([C@@H]2[C@@H](CO)N3CCCCN(C(=O)c4ccc(F)cc4)C[C@H]23)cc1 the CPE inhibition was 4.05%.
COC(=O)c1c(-c2ccc(OC)cc2)c2c(c3c4ccccc4n(S(=O)(=O)c4ccc(C)cc4)c13)C(=O)N(C)C2 gave a CPE inhibition of 2.43%.
COc1ccc(/C(C)=N/NC(=O)CCC(=O)Nc2ccc(Cl)cc2Cl)c(OC)c1 gave a CPE inhibition of -1.9%.
